Reference: PubChem BioAssay (Tox21)
Where “and” joins values, the source holds several entries; their conditions need not be identical. Equal entries are not always repeated. Inconclusive results are not listed. Calls of active or inactive are those of the source. Unless noted, calls follow the shape of the dose curve; as a rule, active = well fitted curve in the direction sought with a large enough effect in the repeat runs; inconclusive = weak or mixed curves; inactive = no such curve, though single readings can be large; an effect the other way counts as inactive or inconclusive.

Columns and labels:
[1] = target: Thyrotropin receptor (Homo sapiens) (UniProt P16473); experiment: qHTS assay to identify small molecule agonists of the thyroid stimulating hormone receptor (TSHR) signaling pathway (AID 1224843; calls by dose curve; also: nearly all actives have a fitted effect of over 45% in size)
Procedure, shortened: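 A cell-based cAMP HTRF format was run in TSHR-transfected HEK293 cells, 800 per well. Treatment: 30 min, room temperature. Detection: 1 h with labelled cAMP and anti-cAMP cryptate. Concentration-response over 15 points, three replicates.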

[2] = qHTS assay to identify small molecule agonists of H2AX (AID 1224845; active = well fitted activation curve with a large enough effect in the signal ratio in the repeat runs, not every such curve was filed as active; the % refers to the signal ratio)
Procedure, shortened: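 Phospho-H2AX Ser139 measured by HTRF (ex 320 nm; em 665 and 620 nm) after 24 hr antibody incubation. Compounds, 15 concentrations, 0.76% DMSO, were applied to CHO-K1 cells for 3hr at 37C before lysis.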

[3] = qHTS assay to identify small molecule agonists of the hypoxia (HIF-1) signaling pathway (AID 1224846; active = well fitted activation curve with a large enough effect in the signal ratio in the repeat runs, not every such curve was filed as active; the % refers to the signal ratio)
Procedure, shortened: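 ME-180 HRE-bla reporter cells; compounds in DMSO, 17 h at 37C; read-out beta-lactamase via CCF4-AM FRET.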

[4] = qHTS RealTime-Glo MT Cell Viability Assay in HepG2 cells - 24 hour (AID 1224867); also: nearly all actives have a fitted effect of over 50% in size
Procedure, shortened: (§1)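 Luminescence read-out: viable HepG2 cells reduce a prosubstrate to a NanoLuc substrate, giving a signal proportional to live cell number. Reads taken at 0, 8, 16, 24, 32 and 40 h of compound exposure at 37 C.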

[5] = qHTS RealTime-Glo MT Cell Viability Assay in HEK293 cells - 32 hour (AID 1224868); also: top concentration of the series differs between compounds; nearly all actives have a fitted effect of over 50% in size
Procedure, shortened: (§2)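 Nonlytic real-time viability readout: viable cells convert prosubstrate to NanoLuc substrate, giving luminescence proportional to live cell number. HEK293, 600 cells/well, compound added after 5 h, continuous culture at 37 C.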

[6] = A CellTox Green Cytotoxicity Assay to monitor cytotoxicity in HEK293 cells - 0 hour (AID 1224869); also: nearly all actives have a fitted effect of over 50% in size
Procedure, shortened: (§3)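 Real-time, in one plate: 600 HEK293 cells/well with dead-cell DNA dye, pinned compound after 5 h, 37 C incubation over 40 h; viable cells give no appreciable fluorescence.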

[7] = qHTS RealTime-Glo MT Cell Viability Assay in HepG2 cells - 40 hour (AID 1224870); also: nearly all actives have a fitted effect of over 50% in size
Procedure, shortened: (§4)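 Real-time viability: cells seeded at 600 per well together with NanoLuc and cell-permeant prosubstrate, compounds added after 5 h incubation. Luminescence tracked at 0, 8, 16, 24, 32 and 40 h of exposure.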

[8] = A CellTox Green Cytotoxicity Assay to monitor cytotoxicity in HEK293 cells - 40 hour (AID 1224871); also: nearly all actives have a fitted effect of over 45% in size
Procedure, shortened: as §3

[9] = qHTS RealTime-Glo MT Cell Viability Assay in HEK293 cells - 16 hour (AID 1224872)
Procedure, shortened: as §2

[10] = qHTS RealTime-Glo MT Cell Viability Assay in HepG2 cells - 8 hour (AID 1224873); also: nearly all actives have a fitted effect of over 55% in size
Procedure, shortened: as §4

[11] = qHTS RealTime-Glo MT Cell Viability Assay in HEK293 cells - 40 hour (AID 1224874); conditions: RealTime-Glo luminescence; max response: stronger effect = lower value; also: nearly all actives have a fitted effect of over 50% in size
Procedure, shortened: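 Kinetic, non-lysing viability readout. Seed HEK293 (600/well) with reagent, incubate 5 h at 37 C/5% CO2, pin 23 nL compound in DMSO, incubate at 37 C, read luminescence at 0, 8, 16, 24, 32, 40 h.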

[12] = A CellTox Green Cytotoxicity Assay to monitor cytotoxicity in HEK293 cells - 24 hour (AID 1224875); also: nearly all actives have a fitted effect of over 45% in size
Procedure, shortened: as §3

[13] = A CellTox Green Cytotoxicity Assay to monitor cytotoxicity in HepG2 cells - 16 hour (AID 1224876); also: nearly all actives have a fitted effect of over 45% in size
Procedure, shortened: (§5)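 Cytotoxicity was tracked as dead-cell DNA fluorescence in HepG2 cells treated with test compounds at 37 C; each time-point value comes from one kinetic series spanning 0, 8, 16, 24, 32 and 40 h.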

[14] = qHTS RealTime-Glo MT Cell Viability Assay in HepG2 cells - 32 hour (AID 1224877); also: nearly all actives have a fitted effect of over 55% in size
Procedure, shortened: as §1

[15] = A CellTox Green Cytotoxicity Assay to monitor cytotoxicity in HepG2 cells - 24 hour (AID 1224878); also: nearly all actives have a fitted effect of over 45% in size
Procedure, shortened: as §5

[16] = A CellTox Green Cytotoxicity Assay to monitor cytotoxicity in HepG2 cells - 40 hour (AID 1224879); also: nearly all actives have a fitted effect of over 40% in size
Procedure, shortened: as §5

[17] = qHTS assay to identify small molecule agonists of H2AX - cell viability counter screen (AID 1224847; calls by dose curve; also: top concentration of the series differs between compounds; nearly all actives have a fitted effect of over 30% in size)
Procedure, shortened: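 Quantitative HTS viability measurement: CHO-K1 wild-type cells in serum (10% FBS) medium, short 3 hr drug exposure at 37C with 0.76% DMSO, CellTiter-Glo luminescent detection.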

[18] = qHTS assay to identify small molecule antagonists of the estrogen related receptor (ERR) signaling pathway from Tox21 library (AID 1224848); also: nearly all actives have a fitted effect of over 50% in size
Procedure, shortened: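 ERR cell line, 2,000 cells/well. 6 h settle, then compound (DMSO) added; 18 h at 37 C; ONE-Glo luminescence after 30 min RT.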

[19] = qHTS assay to identify small molecule agonists of the estrogen related receptor (ERR) signaling pathway from Tox21 library (AID 1224849; calls by dose curve; also: nearly all actives have a fitted effect of over 15% in size); conditions: ERR reporter cell line, ONE-Glo luciferase, 18 h
Procedure, shortened: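 Luciferase activity in ERR pathway reporter cells served as the agonist readout; exposure lasted 18 h at 37 C, with ONE-Glo detection after 30 min at room temperature.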

[20] = qHTS assay to identify small molecule agonists of the hypoxia (HIF-1) signaling pathway - cell viability counter screen (AID 1224844; calls by dose curve; also: nearly all actives have a fitted effect of over 50% in size)
Procedure, shortened: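 In this counter screen, HRE-bla ME-180 cell viability after 17 hrs of compound exposure at 37C was read by CellTiter-Glo luminescence, multiplexed with the beta-lactamase reporter measurement.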
% is scaled to controls: 0 for no effect and ±100 for the full control effect.

Sequence of Thyrotropin receptor (Homo sapiens) (P16473 whole entry, looked up): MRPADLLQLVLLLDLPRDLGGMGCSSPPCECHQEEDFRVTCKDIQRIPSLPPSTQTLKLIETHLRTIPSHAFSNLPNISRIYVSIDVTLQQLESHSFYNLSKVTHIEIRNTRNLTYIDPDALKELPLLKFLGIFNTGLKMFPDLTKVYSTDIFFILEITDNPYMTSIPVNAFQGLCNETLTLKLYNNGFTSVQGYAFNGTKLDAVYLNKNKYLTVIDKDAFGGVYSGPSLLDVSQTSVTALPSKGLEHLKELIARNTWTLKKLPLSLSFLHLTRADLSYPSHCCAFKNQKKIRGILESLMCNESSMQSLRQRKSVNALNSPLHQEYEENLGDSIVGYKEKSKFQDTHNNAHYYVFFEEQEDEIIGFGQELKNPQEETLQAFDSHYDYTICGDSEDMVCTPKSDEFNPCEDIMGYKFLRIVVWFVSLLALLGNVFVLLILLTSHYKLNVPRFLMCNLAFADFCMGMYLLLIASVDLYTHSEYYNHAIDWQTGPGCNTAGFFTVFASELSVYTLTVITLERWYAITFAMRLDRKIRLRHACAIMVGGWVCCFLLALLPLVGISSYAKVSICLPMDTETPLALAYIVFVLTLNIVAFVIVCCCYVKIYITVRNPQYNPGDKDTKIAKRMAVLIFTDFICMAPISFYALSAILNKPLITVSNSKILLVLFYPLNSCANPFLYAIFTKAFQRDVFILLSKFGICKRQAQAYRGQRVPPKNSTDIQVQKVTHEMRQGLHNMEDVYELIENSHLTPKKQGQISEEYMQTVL

C=CCc1ccc(OC)cc1
inactive: Potency [1] | Potency [2] | outcome [3] | Potency [4] | Potency [5] | Potency [6] | Potency [7] | Potency [8] | Potency [9] | Potency [10] | max response [11] -1.64% and 2.11% | Potency [12] | Potency [13] | Potency [14] | Potency [15] | Potency [16]

Nn1cnnc1
inactive: Potency [1] | Potency [2] | outcome [3] | Potency [17] | Potency [4] | Potency [5] | Potency [6] | Potency [7] | Potency [8] | Potency [9] | Potency [10] | Potency [12] | Potency [13] | Potency [14] | Potency [15] | Potency [16]

NCc1cccnc1
inactive: Potency [1] | Potency [2] | outcome [3] | Potency [17] | Potency [18] | activity change, positive = activation ([19]; at 42.5 µM (top of the series)) 0.61% | activity change, positive = activation ([19]; at 92.4 µM (top of the series)) 4.26% | Potency [4] | Potency [5] | Potency [6] | Potency [7] | Potency [8] | Potency [9] | Potency [10] | max response [11] 0.404% and -2.08% | Potency [12] | Potency [13] | Potency [14] | Potency [15] | Potency [16]

CCN(CC)N=O
inactive: Potency [1] | Potency [2] | outcome [3] | Potency [18] | activity change, positive = activation ([19]; at 92.4 µM (top of the series)) 0.678% | Potency [4] | Potency [5] | Potency [6] | Potency [7] | Potency [9] | Potency [10] | max response [11] -2.46% and 23.7% | Potency [12] | Potency [13] | Potency [14] | Potency [15] | Potency [16]

CC(C)(c1cc(Cl)c(O)c(Cl)c1)c1cc(Cl)c(O)c(Cl)c1
inactive: Potency [1] | Potency [2] | Potency [17] | Potency [18] | activity change, positive = activation ([19]; at 92.4 µM (top of the series)) -0.444% and -2.89% | Potency [4] | Potency [5] | Potency [6] | Potency [7] | Potency [9] | Potency [10] | max response [11] -12.2% and -31.9% | Potency [12] | Potency [13] | Potency [14] | Potency [15] | Potency [16]

CCCCC(CC)COC(=O)c1ccc(C(=O)OCC(CC)CCCC)c(C(=O)OCC(CC)CCCC)c1 (configuration not stated)
inactive: Potency [1] | Potency [20] | outcome [3] | Potency [17] | Potency [4] | Potency [5] | Potency [6] | Potency [7] | Potency [8] | Potency [9] | Potency [12] | Potency [13] | Potency [14] | Potency [15] | Potency [16]

O=S(=O)(Oc1ccc(Cl)cc1)c1ccc(Cl)cc1
inactive: Potency [1] | Potency [20] | outcome [3] | Potency [18] | activity change, positive = activation ([19]; at 92.4 µM (top of the series)) -19.6% and -8.56% | Potency [4] | Potency [5] | Potency [6] | Potency [7] | Potency [9] | Potency [10] | Potency [12] | Potency [13] | Potency [14] | Potency [15] | Potency [16]
